Laboratory results as given in PubChem BioAssay AID2284381 (EPA ToxCast).
Records with an inconclusive call do not appear. Activity calls are given as the source filed them. Rule for the calls: active = hit-call score of the fitted dose curve at least 0.9, where 1 is the maximum; inconclusive = response in the unintended direction; inactive = score below 0.9.

The compounds below were run on Japanese medaka Retinoid X Receptor beta (RXRb), gene 100125505 (assay: ATG_jmRXRb_EcoTox2: Attagene TRANS-FACTORIAL EcoTox-2 HepG2 Assay for Japanese medaka Retinoid X Receptor beta (RXRb)).
Experimental: ATG_EcoTox2 is a cell-based, multiplexed assay created by modifying the existing Attagene TRANS-FACTORIAL system to include a panel of nuclear receptors from some or all the following species: human (Homo sapiens), african clawed frog (Xenopus laevis), rainbow trout (Oncorhynchus mykiss), japanese medaka (Oryzias latipes), and zebrafish (Danio rerio). The ECOTOX2-FACTORIAL format uses HepG2, a human liver cell line, with measurements taken at 24 hours after chemical dosing in a 24-well plate. ATG_jmRXRb_EcoTox2 is one of 29 assay components calculated in the ATG_EcoTox2 assay. It is designed to make measurements of mRNA induction, a form of inducible reporter, as detected with fluorescence intensity signals by Reverse transcription polymerase chain reaction (RT-PCR) and Capillary electrophoresis technology.The assay endpoint ATG_jmRXRb_EcoTox2 was analyzed in the positive analysis fitting direction relative to DMSO as the negative control and baseline of activity. Using a type of inducible reporter, measures of mRNA for gain-of-signal activity can be used to understand the reporter gene at the transcription factor-level as they relate to the gene RXRb. Furthermore, this assay endpoint can be referred to as a primary readout, because this assay has produced multiple assay endpoints where this one serves a reporter gene function. To generalize the intended target to other relatable targets, this assay endpoint is annotated to the nuclear receptor intended target family, where the subfamily is non-steroidal.
Human liver HepG2 cells are transiently transfected with multiple reporter transcription units (MRTUs) in 6-well plates using FuGene 6 reagent (Roche; 3 ml FuGene/1 mg DNA). The MRTU constructs are regulated by a cis-regulating element (promoter). Each RTU expresses a GAL4-UAS that regulates the transcription of a nearby target reporter gene sequence. A major difference between the CIS and TRANS system is that in CIS activities of endogenous TFs are measured, whereas the TRANS assay evaluates changes in activities of exogenous, chimeric NR-Gal4 proteins. […] At the end of 24 hour incubation, total RNA was isolated using TriZol reagent (Invitrogen). The isolated RNA is then reverse-transcribed using oligo(dT) primer and Mo-MLV reverse transcriptase (Invitrogen) with DNAse I (Ambion) treatment for 30 min. The one-tenth of the produced cDNA was amplified by PCR using Taq DNA polymerase (Invitrogen) and two reporter sequence-specific primers. The PCR products were fluorescently labeled by primer extension with 6-arboxyfluorescein (6-FAM) 5'-labeled reporter sequence-specific primer (2 min at 95 C, 20 s at 68 C and 10 min at 72 C) and these products were digested with 5U of HpaI (New England Biolabs) for 2h at 37 C. The fragments were purified using Qiaquick PCR columns (Qiagen), analyzed on an ABI 3130xL genetic analyzer (Applied Biosystems) with peak positions identified by using a set of X-rhodamine (ROX)-labeled MapMarker1000 molecular weight standards (BioVentures). The raw capillary electrophoresis data was processed using Attagraph software (Attagene).

Structure (SMILES)	AC50	outcome
Cc1cccc(Nc2cc(Cl)nc(SCC(=O)O)n2)c1C	27.4 µM (active)	
CC(c1cc2ccccc2s1)N(O)C(N)=O (stereo not given)		inactive
CC(C)(Oc1ccc(C2CC2(Cl)Cl)cc1)C(=O)O (stereo not given)		inactive
CN(CCOc1ccc(CC2SC(=O)NC2=O)cc1)c1ccccn1 (stereo not given)	12.9 µM (active)	
C=C(c1ccc(C(=O)O)cc1)c1cc2c(cc1C)C(C)(C)CCC2(C)C	0.00302 µM (active)	
CC(C)(Oc1ccc(CCNC(=O)c2ccc(Cl)cc2)cc1)C(=O)O		inactive
C[C@@H]1C[C@H]2[C@@H]3CCC4=CC(=O)C=C[C@]4(C)[C@@]3(F)[C@@H](O)C[C@]2(C)[C@@]1(O)C(=O)COP(=O)(O)O		inactive
Cc1ccc(C)c(OCCCC(C)(C)C(=O)O)c1	50 µM (active)	
CC(C)(Oc1ccc(Cl)cc1)C(=O)O		inactive
Cc1nc(-c2ccc(C(F)(F)F)cc2)sc1C(=O)NCc1ccc(OC(C)(C)C(=O)O)cc1		inactive
